Screening results: PubChem, several laboratories
697 NFkB inh: inhibitors of PMA/ionomycin-induced NF-kB reporter, 697 cells, primary screen, B-cell NF-kB inhibitor project, cell-based, luminescence, uHTS. 697 B-cell NF-kB luciferase reporter, 16 h. inhibition, % at 4 µM. actives 0.33% (n = 330,000). AID 435022, 2010; in the data active means inhibition above about 35%
Mdm2 MdmX PPI: inhibitors of human Mdm2-MdmX association, primary screen, cell-based, luminescence, split luciferase, SaOS-2, uHTS | actives 3% (n = 330,000) | inhibition, % at 8 µM | SaOS-2 split-luciferase Mdm2/MdmX complementation | Protein Mdm4 (Homo sapiens) + E3 ubiquitin-protein ligase Mdm2 (Homo sapiens), …;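 active means inhibition of at least 50% at 8 µM in the primary screen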
Target sequence (O15151 whole entry, looked up): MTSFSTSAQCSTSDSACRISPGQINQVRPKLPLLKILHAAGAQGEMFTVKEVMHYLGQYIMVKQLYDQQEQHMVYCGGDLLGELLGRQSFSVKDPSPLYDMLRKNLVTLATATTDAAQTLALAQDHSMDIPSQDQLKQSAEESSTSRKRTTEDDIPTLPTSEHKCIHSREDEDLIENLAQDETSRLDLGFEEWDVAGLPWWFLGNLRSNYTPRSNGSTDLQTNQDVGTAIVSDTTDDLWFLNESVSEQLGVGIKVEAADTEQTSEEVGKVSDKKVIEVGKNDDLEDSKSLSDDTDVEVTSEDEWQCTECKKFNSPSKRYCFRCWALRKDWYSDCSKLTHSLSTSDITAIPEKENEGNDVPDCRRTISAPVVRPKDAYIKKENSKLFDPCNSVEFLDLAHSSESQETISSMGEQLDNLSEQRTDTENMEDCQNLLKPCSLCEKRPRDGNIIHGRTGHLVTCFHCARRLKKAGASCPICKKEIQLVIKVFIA
Target sequence (Q00987 whole entry, looked up): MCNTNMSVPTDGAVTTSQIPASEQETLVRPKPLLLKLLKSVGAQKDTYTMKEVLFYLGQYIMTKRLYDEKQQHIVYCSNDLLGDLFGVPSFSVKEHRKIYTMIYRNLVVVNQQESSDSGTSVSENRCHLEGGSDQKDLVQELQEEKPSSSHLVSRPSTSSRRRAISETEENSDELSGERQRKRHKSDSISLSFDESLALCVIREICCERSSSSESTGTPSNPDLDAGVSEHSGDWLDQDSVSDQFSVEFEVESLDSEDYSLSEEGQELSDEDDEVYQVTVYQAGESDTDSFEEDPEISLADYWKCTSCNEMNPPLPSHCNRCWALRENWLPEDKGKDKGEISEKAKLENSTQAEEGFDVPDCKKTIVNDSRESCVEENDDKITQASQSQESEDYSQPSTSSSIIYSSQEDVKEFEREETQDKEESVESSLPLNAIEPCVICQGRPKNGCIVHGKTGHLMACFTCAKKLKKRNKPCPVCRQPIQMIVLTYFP
Jurkat NFkB inh: inhibitors of induced NF-kB luciferase reporter, primary screen, TCR NF-kB activation inhibitor project, cell-based, luminescence, uHTS; Jurkat, PMA/ionomycin-induced NF-kB luciferase reporter; inhibition, % at 4 µM; actives 0.53% (n = 330,000); AID 435003, 2010; in the data active means inhibition above about 50%
KLF5 inh: KLF5 expression inhibitors, primary screen, DLD-1 cells, luminescence | actives 0.23% (n = 290,000) | inhibition, % at 5 µM | AID 1700, 2009 | DLD-1 KLF5 promoter-luciferase reporter;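 active means inhibition above a per-plate limit of that plate's mean compound inhibition plus 3 SD, cut at about 60% in these data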;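 further: 0% = DMSO wells and 100% = LY294002 at 200 µM; higher means less KLF5 promoter-driven luciferase light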
Gli-Sufu block: Gli-Sufu pathway antagonists, primary screen, luciferase luminescence, Sufu-KO-LIGHT cells, uHTS | Sufu-KO-LIGHT fibroblasts, Gli luciferase reporter luminescence | inhibition, % at 5 µM | actives 0.74% (n = 340,000);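 active means inhibition above about 55%, limit read from the data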;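 further: 0% = DMSO-treated cells and 100% = wells with medium but no cells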
aSyn 5UTR inh: MLPCN primary screen, SNCA 5' untranslated region; actives 0.82% (n = 300,000); inhibition, % (tested at 7.5 µM); alpha-synuclein 5'UTR reporter, inhibitor activity; in the data active means inhibition above about 60%;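 further: H4 neuroglioblastoma cells stably carrying SNCA 5'UTR luciferase fusion; 0% = DMSO wells and 100% = positive control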
Jurkat NFkB conf: PMA/ionomycin-induced NF-kB reporter inhibitors, Jurkat retest, confirmation, T-cell NF-kB inhibitor project, cell-based, luminescence, single concentration; Jurkat NF-kB luciferase, 16 h; actives 27% (n = 2,700); shares compounds with Jurkat NFkB inh; inhibition, % at 4 µM; AID 435020, 2010;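 active means inhibition reaching about 45% at 4 µM in either replicate, limit read from the data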;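 further: plate controls were PMA/ionomycin stimulated DMSO wells for no effect and unstimulated DMSO wells for full effect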
697 NFkB conf: PMA/ionomycin-induced NF-kB reporter inhibitors, 697 retest, confirmation, B-cell NF-kB inhibitor project, cell-based, luminescence, single concentration. 697 B-cell NF-kB luciferase, 16 h. shares compounds with 697 NFkB inh. actives 35% (n = 2,000). inhibition, % at 4 µM; in the data active means inhibition mostly above about 28%, no sharp cut-off; inactive means mostly below about 22%
Mdm2-MdmX conf: Mdm2-MdmX complex disruptors, retested hits, confirmation, luminescence, single concentration; shares compounds with Mdm2 MdmX PPI; Mdm2-MdmX binding, luminescent assay; inhibition, % at 8 µM; actives 55% (n = 10,000); AID 489028, 2010; in the data active means inhibition above about 40%
Full FLuc ctr: full-length luciferase signal inhibition, confirmation, counter-screen for Mdm2/MdmX interaction inhibitor project, cell-based, single concentration, SaOS-2; shares compounds with Mdm2 MdmX PPI; SaOS-2 full-length luciferase counterscreen, luminescence; inhibition, % at 8 µM; actives 77% (n = 6,200); AID 504607, 2011;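 active means mean inhibition at 8 µM reaching about 37%, which flags the compound as non-specific, limit read from the data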;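 further: p53-null SaOS-2 cells with luciferase driven by a doxycycline-inducible promoter; compound on cells about two nights before reading with doxycycline added after day one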
Gli-Sufu confirm: Gli-SUFU pathway antagonists, confirmation, single concentration, luciferase luminescence, Sufu-KO-LIGHT cells | shares compounds with Gli-Sufu block | Gli luciferase reporter | inhibition, % at 5 µM | actives 40% (n = 2,500) | AID 602428, 2012;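 active means mean inhibition at 5 µM reaching about 45%, limit read from the data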;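 further: plate controls were DMSO-treated cells for no effect and wells lacking cells for full effect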
SufuKO cytotox: cytotoxicity in Sufu-KO-LIGHT cells, confirmation, cytotoxicity control for Gli-SUFU antagonist project, cell-based, ATP luminescence, single concentration; shares compounds with Gli-Sufu block; cytotoxicity, % at 5 µM; actives 32% (n = 2,500);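 active means mean cytotoxicity at 5 µM above about 25%, limit read from the data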;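 further: cells exposed to compound overnight for roughly 16 to 18 hours; plate controls were DMSO wells with cells for no effect and medium without cells for full effect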
Wnt3a cs: Wnt3a reporter signal inhibition, confirmation, counter-screen for Gli-SUFU antagonist project, Wnt-LIGHT cells, luminescence, single concentration. shares compounds with Gli-Sufu block. Wnt3a-driven luciferase reporter. inhibition, % at 6.25 µM. actives 20% (n = 2,500). AID 651995, 2013;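 active means mean inhibition above about 25%, limit read from the data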
An asterisk follows results filed as active; x = not tested or not shown. In the library only some 4.1% were active in any assay of this set; here they are far more common.

SMILES | 697 NFkB inh | Mdm2 MdmX PPI | Jurkat NFkB inh | KLF5 inh | Gli-Sufu block | aSyn 5UTR inh | Jurkat NFkB conf | 697 NFkB conf | Gli-Sufu confirm | SufuKO cytotox | Wnt3a cs | others
CC(C)[C@H](NC(=O)[C@@H]1Cc2ccccc2CN1C(=O)OC(C)(C)C)C(=O)NCc1ccco1 | 7.5 | 8.3 | -5.3 | -15.3 | -4.2 | -6.5 | x | x | x | x | x
COc1ccc(CN(C)C(=O)Cc2c[nH]c3ccccc23)cc1 | -5.0 | -9.8 | 14.1 | -59.1 | 1.2 | 19.1 | x | x | x | x | x
CC1(C)CC(=O)c2c(O)cc(OCc3ccc(Br)cc3)cc2O1 | -137.0 | -105.8 | -152.6 | -64.3 | 95.8* | -165.3 | -68.5 | x | -40.5 | 21.8 | -123.5
Cc1ccc(S(=O)(=O)NNC(=O)C(O)(c2ccccc2C)c2ccccc2C)cc1 | 0.1 | -21.7 | -8.0 | 5.4 | 1.9 | 5.9 | x | x | x | x | x
O=S(=O)(c1cc(F)ccc1F)N1CCN(c2ncnc3ccccc23)CC1 | -39.6 | 22.7 | 60.2* | x | 59.0* | x | 58.1* | x | 62.5* | 58.2* | 10.1
CCN1/C(=C/C=C/c2oc3ccc(-c4ccccc4)cc3[n+]2CC)Oc2ccc(-c3ccccc3)cc21 | 47.5* | 96.7* | 97.7* | 14.7 | 88.3* | 140.4* | 20.9 | -16.9 | 90.0* | 34.9* | 39.2* | Mdm2-MdmX conf=91.6*;Full FLuc ctr=1.4
CCOc1ccc(S(=O)(=O)NCc2ccncc2)cc1 | 99.7* | 6.3 | 71.7* | -27.8 | 82.1* | 15.7 | 69.8* | 93.3* | 79.2* | 37.3* | 47.0*
FC(F)Sc1ccc(-n2c(-c3ccc(Cl)cc3)c[n+]3c2CCC3)cc1 | -6.4 | 12.7 | -11.9 | 0.3 | 53.4 | -3.6 | x | x | 24.1 | 1.8 | -93.5
C=CCn1c(SCc2c(C)noc2C)nc2ccccc2c1=O | 15.6 | 58.3* | 77.8* | 57.6 | 54.6 | 79.7* | 51.7* | x | 54.1* | 57.9* | -15.9 | Mdm2-MdmX conf=59.8*;Full FLuc ctr=65.9*
COc1ccc(CCNc2c(C)c(C)nc3ncnn23)cc1 | 89.4* | 50.4* | 69.6* | 12.0 | 72.4* | -14.5 | 65.0* | 54.0* | 70.5* | 45.3* | 28.3* | Mdm2-MdmX conf=46.0*;Full FLuc ctr=69.2*
CC(Nc1ncnc2ccccc12)c1ccccc1 (stereo not given) | 32.3 | 16.6 | 50.2* | -49.5 | 63.1* | 47.1 | 62.7* | x | 72.9* | 34.4* | 41.0*
COC(=O)c1ccccc1NC(=O)Cn1c(-c2nonc2N)nc2ccccc21 | 23.8 | 48.9 | 83.0* | -29.4 | 57.9* | 36.3 | 50.6* | x | 62.7* | 62.5* | -3.5
O=C(Nc1ccc(S(=O)(=O)N2CCN(Cc3ccccc3)CC2)cc1)c1cnccn1 | -5.6 | 10.1 | 57.0* | -6.3 | 57.5* | 3.4 | 54.2* | x | 60.4* | 32.7* | 28.6*
O=C(/C=C/c1ccc2c(c1)OCO2)Nc1nc(-c2ccc(F)cc2F)cs1 | -21.6 | 16.3 | -0.3 | -21.7 | x | -8.0 | x | x | x | x | x
Cc1ccc(C(=O)c2cc([N+](=O)[O-])ccc2N2CCCCC2)c(C)c1 | -130.6 | 54.6* | 66.0* | 37.5 | 58.7* | 69.5* | 55.0* | x | 53.0* | 60.1* | 16.1 | Mdm2-MdmX conf=67.4*;Full FLuc ctr=124.8*
C/C(=N\NC(=O)C(c1ccccc1)c1ccccc1)c1ccccn1 | -12.2 | 74.8* | 78.8* | 13.1 | 88.7* | 79.9* | 16.2 | x | 55.9* | 30.6* | 37.1* | Mdm2-MdmX conf=64.2*;Full FLuc ctr=49.6*
CN1/C(=C\C(=O)c2ccco2)C(C)(C)c2ccccc21 | -69.0 | 12.2 | 57.3* | -6.1 | 84.4* | 4.0 | -0.2 | x | 81.2* | 35.2* | 24.1
CN(C)C(=O)CSc1ncnc2scc(-c3ccccc3)c12 | 1.6 | 21.0 | -4.1 | -24.6 | 9.7 | 7.6 | x | x | x | x | x
CC(=O)Nc1cc2nn(-c3ccccc3)nc2cc1Cl | -348.9 | -265.6 | -188.9 | -154.2 | -88.7 | -122.8 | -80.2 | -206.2 | x | x | x
CCOC(=O)c1ccc2c(c1)nc(-c1ccccn1)n2CC | -168.2 | -78.8 | -166.5 | -105.0 | -18.5 | -133.8 | -55.6 | x | x | x | x
Oc1ccc(C=NNc2ccccn2)c(O)c1 | x | x | x | x | 43.9 | x | x | x | x | x | x
O=C(Nc1ccc2c(c1)CCC2)c1ccccc1F | -250.6 | -179.4 | -176.6 | -199.6 | x | -8.4 | -145.1 | -224.4 | x | x | x
CCOC(=O)c1c(C)[nH]c(C(=O)CSc2ccccc2)c1C | -330.4 | -154.3 | -201.6 | -154.7 | 8.2 | -45.2 | -124.3 | -351.2 | x | x | x
O=C(N/N=C/c1ccc[nH]1)c1ccccc1OCc1ccc(F)cc1 | 20.9 | -14.0 | -2.2 | -18.4 | -11.3 | 11.1 | x | x | x | x | x
CCn1ncc(C2=NOC(C(=O)NCc3ccc(Cl)cc3)C2)c1C (stereo not given) | -60.3 | 45.1 | 74.1* | 54.3 | 50.4 | 0.7 | 49.6* | x | 50.0* | 45.4* | 1.1
